Measured values as given in PubChem BioAssay AID1159580 (chemical genetic matrix, 2015).
“And” between values parts separate entries of the source, which are not always exact repeats. Equal entries are not always repeated. Hit rate of the full screen: of about 5,500 compounds, about 2,000 (36%) were called active. Inconclusive results (about 18%) are left out. Cut-off read from the data, not from the text of the source: active = normalized growth mostly below about 0.91 (no sharp cut-off); inconclusive = no clear call, values can overlap the other calls; inactive = mostly above about 0.92. Some of the results follow.

Assay: chemical genetic growth profiling, strain panel (AID 1159580);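 note: tested at 20 µM; growth read once vehicle control cultures reached saturation at 30 °C; 1 = growth at the plate median or of vehicle wells; lower values mean less growth of the strain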
Details: growth OD

Measured: normalized growth

Nc1ccncc1
inactive: S. cerevisiae deletion strains, locus YJR075W, strain HOC1, stronger effect = lower value 1.03 and 1 | S. cerevisiae deletion strains, locus YKL009W, strain mrt4, stronger effect = lower value 1.03 | S. cerevisiae deletion strains, locus YKL068W, stronger effect = lower value 0.988 | S. cerevisiae deletion strains, locus YKL085W, strain MDH1 (second series), stronger effect = lower value 0.995 | S. cerevisiae deletion strains, locus YKL085W, strain MDH1, stronger effect = lower value 0.995 | S. cerevisiae deletion strains, locus YKL160W, strain elf1, stronger effect = lower value 0.994 | S. cerevisiae deletion strains, locus YKL190W, strain CNB1, stronger effect = lower value 1.01 | S. cerevisiae deletion strains, locus YKR001C, strain vps1, stronger effect = lower value 0.931 | S. cerevisiae deletion strains, locus YKR026C, strain gcn3, stronger effect = lower value 0.984 | S. cerevisiae deletion strains, locus YKR091W, strain srl3, stronger effect = lower value 0.987 | S. cerevisiae deletion strains, locus YLL001W, strain dnm1, stronger effect = lower value 0.981 | S. cerevisiae deletion strains, locus YLL026W, stronger effect = lower value 0.999 | S. cerevisiae deletion strains, locus YLL041C, strain sdh2, stronger effect = lower value 0.989 | S. cerevisiae deletion strains, locus YLR027C, strain aat2, stronger effect = lower value 0.994 | S. cerevisiae deletion strains, locus YLR039C, strain RIC1, stronger effect = lower value 1 | S. cerevisiae deletion strains, locus YLR058C, strain SHM2, stronger effect = lower value 1.02 | S. cerevisiae deletion strains, locus YLR102C, strain apc9, stronger effect = lower value 0.97 | S. cerevisiae deletion strains, locus YLR113W, strain HOG1, stronger effect = lower value 0.958 | S. cerevisiae deletion strains, locus YLR221C, strain rsa3, stronger effect = lower value 1 | S. cerevisiae deletion strains, locus YLR258W, strain gsy2, stronger effect = lower value 0.987 | S. cerevisiae deletion strains, locus YLR262C, strain YPT6 (second series), stronger effect = lower value 0.971 | S. cerevisiae deletion strains, locus YLR262C, strain YPT6, stronger effect = lower value 1.02 | S. cerevisiae deletion strains, locus YLR268W, strain sec22, stronger effect = lower value 0.921 | S. cerevisiae deletion strains, locus YLR320W, strain mms22, stronger effect = lower value 0.993 | S. cerevisiae deletion strains, locus YLR330W, strain CHS5, stronger effect = lower value 1.01 | S. cerevisiae deletion strains, locus YLR342W, strain FKS1 (second series), stronger effect = lower value 1.02 | S. cerevisiae deletion strains, locus YLR342W, strain FKS1, stronger effect = lower value 0.991 | S. cerevisiae deletion strains, locus YLR357W, strain rsc2, stronger effect = lower value 1.01 | S. cerevisiae deletion strains, locus YLR370C, strain arc18, stronger effect = lower value 0.997 | S. cerevisiae deletion strains, locus YLR371W, strain rom2, stronger effect = lower value 0.976 | S. cerevisiae deletion strains, locus YLR384C, strain iki3, stronger effect = lower value 0.994 | S. cerevisiae deletion strains, locus YLR418C, strain cdc73, stronger effect = lower value 0.935 | S. cerevisiae deletion strains, locus YML016C, strain PPZ1, stronger effect = lower value 1.02 | S. cerevisiae deletion strains, locus YML032C, strain rad52, stronger effect = lower value 0.957 | S. cerevisiae deletion strains, locus YML120C, strain ndi1, stronger effect = lower value 0.998 | S. cerevisiae deletion strains, locus YML124C, strain tub3, stronger effect = lower value 0.977 | S. cerevisiae deletion strains, locus YMR058W, strain fet3, stronger effect = lower value 1 | S. cerevisiae deletion strains, locus YMR078C, strain ctf18, stronger effect = lower value 0.958 | S. cerevisiae deletion strains, locus YMR125W, strain sto1, stronger effect = lower value 0.984 | S. cerevisiae deletion strains, locus YMR129W, stronger effect = lower value 0.993 | S. cerevisiae deletion strains, locus YMR205C, strain PFK2, stronger effect = lower value 0.999 | S. cerevisiae deletion strains, locus YMR223W, strain ubp8, stronger effect = lower value 0.977 | S. cerevisiae deletion strains, locus YMR231W, strain pep5, stronger effect = lower value 0.995 | S. cerevisiae deletion strains, locus YMR263W, strain SAP30, stronger effect = lower value 1.02 and 1.01 | S. cerevisiae deletion strains, locus YMR307W, strain GAS1, stronger effect = lower value 1.01 | S. cerevisiae deletion strains, locus YNL067W, strain RPL9B, stronger effect = lower value 1.01 | S. cerevisiae deletion strains, locus YNL071W, strain lat1, stronger effect = lower value 0.995 | S. cerevisiae deletion strains, locus YNL128W, strain TEP1, stronger effect = lower value 1.02 | S. cerevisiae deletion strains, locus YNL153C, strain GIM3, stronger effect = lower value 1.01 and 1 | S. cerevisiae deletion strains, locus YNL175C, strain NOP13, stronger effect = lower value 1 | S. cerevisiae deletion strains, locus YNL183C, strain NPR1, stronger effect = lower value 0.912 | S. cerevisiae deletion strains, locus YNL197C, strain WHI3, stronger effect = lower value 1.01 | S. cerevisiae deletion strains, locus YNL209W, strain ssb2, stronger effect = lower value 0.993 | S. cerevisiae deletion strains, locus YNL224C, strain SQS1, stronger effect = lower value 0.998 | S. cerevisiae deletion strains, locus YNL233W, strain BNI4, stronger effect = lower value 1 | S. cerevisiae deletion strains, locus YNL248C, strain rpa49, stronger effect = lower value 0.993 | S. cerevisiae deletion strains, locus YNL250W, strain rad50, stronger effect = lower value 0.978 | S. cerevisiae deletion strains, locus YNL271C, strain bni1, stronger effect = lower value 0.942 | S. cerevisiae deletion strains, locus YNL298W, strain CLA4, stronger effect = lower value 0.966 | S. cerevisiae deletion strains, locus YNL307C, strain MCK1, stronger effect = lower value 0.947 | S. cerevisiae deletion strains, locus YNL322C, strain KRE1 (second series), stronger effect = lower value 0.99 | S. cerevisiae deletion strains, locus YNL322C, strain KRE1, stronger effect = lower value 1.01 and 1.02 | S. cerevisiae deletion strains, locus YNR049C, strain mso1, stronger effect = lower value 0.99 | S. cerevisiae deletion strains, locus YNR052C, strain pop2, stronger effect = lower value 0.974 | S. cerevisiae deletion strains, locus YOL006C, strain TOP1, stronger effect = lower value 0.996 | S. cerevisiae deletion strains, locus YOL012C, strain htz1 1.65 | S. cerevisiae deletion strains, locus YOL147C, strain pex11, stronger effect = lower value 0.956 | S. cerevisiae deletion strains, locus YOR001W, strain rrp6, stronger effect = lower value 0.993 | S. cerevisiae deletion strains, locus YOR061W, strain CKA2, stronger effect = lower value 1.02 | S. cerevisiae deletion strains, locus YOR069W, strain VPS5, stronger effect = lower value 1.02 | S. cerevisiae deletion strains, locus YOR070C, strain gyp1, stronger effect = lower value 0.999 | S. cerevisiae deletion strains, locus YOR080W, strain dia2, stronger effect = lower value 0.99 | S. cerevisiae deletion strains, locus YOR083W, strain WHI5 (second series), stronger effect = lower value 0.998 | S. cerevisiae deletion strains, locus YOR083W, strain WHI5, stronger effect = lower value 1 | S. cerevisiae deletion strains, locus YOR106W, strain vam3, stronger effect = lower value 1.01 | S. cerevisiae deletion strains, locus YOR136W, strain idh2, stronger effect = lower value 0.974 | S. cerevisiae deletion strains, locus YOR144C, strain elg1, stronger effect = lower value 0.963 | S. cerevisiae deletion strains, locus YOR184W, strain ser1, stronger effect = lower value 0.904 | S. cerevisiae deletion strains, locus YOR231W, strain MKK1, stronger effect = lower value 0.968 | S. cerevisiae deletion strains, locus YOR265W, strain rbl2, stronger effect = lower value 0.991 | S. cerevisiae deletion strains, locus YOR270C, strain vph1, stronger effect = lower value 0.98 | S. cerevisiae deletion strains, locus YOR290C, strain snf2, stronger effect = lower value 1 | S. cerevisiae deletion strains, locus YOR316C, strain cot1, stronger effect = lower value 0.973 | S. cerevisiae deletion strains, locus YPL051W, strain arl3, stronger effect = lower value 0.988 | S. cerevisiae deletion strains, locus YPL055C, strain LGE1, stronger effect = lower value 1.07 | S. cerevisiae deletion strains, locus YPL078C, strain atp4, stronger effect = lower value 0.995 | S. cerevisiae deletion strains, locus YPL106C, strain sse1, stronger effect = lower value 1 | S. cerevisiae deletion strains, locus YPL240C, strain hsp82, stronger effect = lower value 0.983 | S. cerevisiae deletion strains, locus YPL241C, strain CIN2, stronger effect = lower value 1.01 | S. cerevisiae deletion strains, locus YPL256C, strain CLN2, stronger effect = lower value 0.946 | S. cerevisiae deletion strains, locus YPR119W, strain clb2, stronger effect = lower value 0.947 | S. cerevisiae deletion strains, locus YPR141C, strain kar3, stronger effect = lower value 0.99 | S. cerevisiae deletion strains, locus YPR163C, strain tif3, stronger effect = lower value 0.959 | S. cerevisiae deletion strains, locus YPR167C, strain met16, stronger effect = lower value 0.969 | S. cerevisiae deletion strains, strain wtn01, stronger effect = lower value 0.963 | S. cerevisiae strains, strain wild type, stronger effect = lower value 1.02
